Measured values published in PubChem BioAssay AID2588 (National Center for Advancing Translational Sciences (NCATS), 2010).
Records with an inconclusive call do not appear. Calls of active or inactive are those of the source. The call rests on the fitted dose curve; in most records, active means well fitted inhibition curve with a large enough effect; inconclusive means small, poorly fitted or top-dose-only effect, or effect the other way; inactive means flat fitted curve, though single readings scatter.

molecular target: Lysosomal acid glucosylceramidase (Homo sapiens) (UniProt P04062); test: qHTS Assay for Inhibitors and Activators of N370S glucocerebrosidase as a Potential Chaperone Treatment of Gaucher Disease: Activity in Non-Mutant Spleen Homogenate Using a Red Fluorescent Substrate; conditions: red fluorogenic substrate GCase activity; series mostly up to 50.2 µM
Sequence (P04062 whole entry, looked up): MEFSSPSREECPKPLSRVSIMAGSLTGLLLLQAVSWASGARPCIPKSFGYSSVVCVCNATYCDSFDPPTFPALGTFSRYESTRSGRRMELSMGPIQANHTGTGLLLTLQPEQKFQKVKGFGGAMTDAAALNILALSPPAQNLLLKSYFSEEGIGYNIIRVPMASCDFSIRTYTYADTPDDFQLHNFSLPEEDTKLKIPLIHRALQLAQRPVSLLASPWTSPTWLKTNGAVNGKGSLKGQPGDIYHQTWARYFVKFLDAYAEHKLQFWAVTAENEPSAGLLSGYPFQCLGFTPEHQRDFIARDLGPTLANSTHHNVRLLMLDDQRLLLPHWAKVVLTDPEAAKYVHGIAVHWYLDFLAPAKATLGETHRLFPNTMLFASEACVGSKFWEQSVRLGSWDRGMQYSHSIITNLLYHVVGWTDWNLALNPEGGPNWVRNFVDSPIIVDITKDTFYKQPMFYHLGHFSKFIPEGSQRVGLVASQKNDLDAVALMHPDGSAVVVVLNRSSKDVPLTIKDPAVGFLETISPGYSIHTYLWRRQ
Description: NIH Chemical Genomics Center [NCGC]
NIH Molecular Libraries Probe Production Centers Network [MLPCN]
Assay Submitter (PI): Wei Zheng
Glucocerebrosidase (GC) catalyzes the hydrolysis of beta-glucocerebroside to glucose and ceramide in lysosomes. Mutations in the glucocerebrosidase gene result in Gaucher disease, an autosomal recessive lysosomal storage disorder. Many of the mutations encountered in patients with Gaucher disease are missense alterations that may cause misfolding, decreased stability and/or mistrafficking of this lysosomal protein. […] These inhibitors include iminosugar analogs and three non-iminosugar inhibitors identified from a previous HTS of 62,000 compounds with the wild type recombinant enzyme. However, the enhancement of enzyme activity by the chaperone action of an enzyme inhibitor must be balanced against the direct inhibition of the enzyme. An enzyme activator could also function as a chaperone by binding to the enzyme and helping to correct its misfolding and mistrafficking. While activators for GC have not yet been identified, they may have better therapeutic potential than inhibitors. Therefore the discovery and development of chemical activators may provide a new strategy for the chaperone therapy.
We have optimized a new assay using N370S mutant GC derived from the spleen of a Gaucher patient. […] In addition, the MLPCN compound library has expanded, which increases the chance of finding new and better probes.
This confirmation assay tests for compound activity in spleen homogenate containing wildtype enzyme using an alternate resorufin-based substrate.
NCGC Assay Protocol Summary:
This is a fluorogenic enzyme assay with resorufin-beta-D-glucopyranoside as the substrate and wildtype glucocerebrosidase from human spleen homogenate as the enzyme preparation. Upon the hydrolysis of this fluorogenic substrate, the resulting product, […] which can be detected by a standard fluorescence plate reader. Data were normalized to the controls for basal activity (without enzyme) and 100% activity (with enzyme). The AC50 values were determined from concentration-response data modeled with the standard Hill equation.
Assay buffer: 50 mM citric acid (titrated with potassium phosphate to pH 5.0), 100 mM potassium chloride, 10 mM sodium chloride, 1 mM magnesium chloride, 0.01% Tween-20.
1536-well assay protocol:
(1) Add 2 ul/well of spleen homogenate (27 ug final)
(2) Add 23 nL compounds in DMSO solution. The final titration was 0.5 nM to 58 uM.
(3) Add 2 ul of substrate (1 mM final)
(4) Incubate at 37C for 40 min.
(5) Add 2 ul stop solution (1M NaOH and 1M Glycine mixture, pH 10)
(6) Detect the assay plate in a ViewLux plate reader (PerkinElmer) with Ex=365 nm and Em=440nm.
Keywords: Glucocerebrosidase, beta-glucosidase, Gaucher Disease, pharmacological chaperone, chaperone therapy, high throughput screening, glucocerebrosidase inhibitor, MLSMR, MLSCN, NIH Roadmap, qHTS and NCGC

SMILES | Potency
O=C(/C=C/c1ccc(O)cc1)c1ccc(O)cc1O | 3980 nM (active)
O=c1cc(N2CCCCC2)c(-c2ccccc2)nn1Cc1c(Cl)cccc1Cl | inactive
CC(C)(C)C(=O)OCCNc1nc(-c2ccccc2)nc2ccccc12 | 2240 nM (active)
CC(=O)Nc1ccc(NC(=O)COc2ccccc2C(=O)Nc2cccc(Cl)c2Cl)cc1 | inactive
CCCC1CCC(C(=O)Nc2ccc3nc(N4CCOCC4)cc(C)c3c2)CC1 (stereo not given) | 447 nM (active)
CN(c1ccc(C(=O)Nc2nccs2)cc1)S(=O)(=O)c1ccccc1 | 35500 nM (active)
Cc1cc(N2CCC(C)CC2)nc2ccc(NC(=O)C3CCC(C)CC3)cc12 (stereo not given) | 5010 nM (active)
COc1ccc(-c2nc(N3CCN(S(=O)(=O)c4ccc(F)cc4)CC3)c3ccccc3n2)cc1 | inactive
CCN(CC)c1cc(C)c2cc(NC(=O)C3CCC(C)CC3)ccc2n1 (stereo not given) | 15800 nM (active)
O=S(=O)(c1ccccc1C(F)(F)F)N1CCN(c2nc(-c3cccs3)nc3ccccc23)CC1 | 224 nM (active)
O=S(=O)(c1ccc(OC(F)(F)F)cc1)N1CCN(c2nc(-c3cccs3)nc3ccccc23)CC1 | 3980 nM (active)
Cc1cc(C)n2ncc(C(=O)Nc3cccc(O)c3)c2n1 | inactive
O=C(Nc1cc(Br)ccc1O)c1cnn2c(C(F)F)cc(C3CC3)nc12 | inactive
COc1cccc(NC(=O)CSc2nc3ccccc3c(=O)n2Cc2cccs2)c1 | inactive
COc1cc2c(cc1NC(=O)COC(=O)[C@@H](NC(=O)c1ccccc1)C(C)C)oc1ccccc12 | inactive
CC(=O)c1ccc(S(=O)(=O)N2CCN(c3nc(-c4cccs4)nc4ccccc34)CC2)cc1 | 1120 nM (active)
COc1ccc(S(=O)(=O)N2CCN(c3nc(-c4cccs4)nc4ccccc34)CC2)cc1 | 355 nM (active)
Cc1cc(C)n2ncc(C(=O)Nc3ccc(Cl)c(Cl)c3)c2n1 | inactive
Cc1ccc(S(=O)(=O)Nc2ccc(C(=O)NCc3ccccc3)cc2)cc1 | inactive
O=C(CSc1nccc(-c2cccs2)n1)Nc1cccc(Cl)c1 | inactive

SMILES | Potency
COc1ccccc1OCC(=O)Nc1oc(-c2ccccc2)c(-c2ccccc2)c1C#N | inactive
O=S(=O)(c1ccc2c(c1)CCCC2)N1CCN(c2nc(-c3cccs3)nc3ccccc23)CC1 | 282 nM (active)
O=S(=O)(c1ccccc1)N1CCN(c2nc(-c3ccc(F)cc3)nc3cc(Cl)ccc23)CC1 | inactive
O=S(=O)(c1ccccc1F)N1CCN(c2nc(-c3cccs3)nc3ccccc23)CC1 | 501 nM (active)
O=C(Nc1ccccc1)c1ccc(NS(=O)(=O)c2ccccc2)cc1 | inactive
Cc1ccc(NC(=O)COc2ccccc2C(=O)Nc2ccccc2)cc1Cl | inactive
Cc1cc(C)cc(N(CC(=O)NC2CCC(C)CC2)S(=O)(=O)c2c(C)[nH]c(=O)[nH]c2=O)c1 (stereo not given) | 398 nM (active)
O=S(=O)(c1cccc(Br)c1)N1CCN(c2nc(-c3cccs3)nc3ccccc23)CC1 | 1410 nM (active)
NS(=O)(=O)c1ccc(S(=O)(=O)N2CCN(c3nc(-c4cccs4)nc4ccccc34)CC2)cc1 | 2240 nM (active)
N#Cc1ccc(S(=O)(=O)N2CCN(c3nc(-c4cccs4)nc4ccccc34)CC2)cc1 | 794 nM (active)
O=S(=O)(c1ccc(Cl)cc1)N1CCN(c2nc(-c3ccc(Cl)cc3)nc3ccccc23)CC1 | inactive
CC1(C)CC(=O)C2=C(C1)c1c(ccc3ccccc13)NC2c1ccc(Br)o1 (stereo not given) | inactive
Cc1ccccc1-c1nccc(NCc2cccs2)n1 | 14100 nM (active)
O=C(Nc1nccs1)c1ccc(NS(=O)(=O)c2ccc(Cl)cc2)cc1 | inactive
O=S(=O)(c1cccc(C(F)(F)F)c1)N1CCN(c2nc(-c3cccs3)nc3ccccc23)CC1 | 794 nM (active)
COc1ccc(S(=O)(=O)N2CCN(c3nc(-c4ccccc4)nc4ccccc34)CC2)cc1 | 2510 nM (active)
Cc1cc(N2CCOCC2)nc2ccc(NC(=O)CCC3CCCC3)cc12 | 3160 nM (active)
Clc1ccccc1-c1nccc(NCc2ccccc2)n1 | 3980 nM (active)
Cc1cc(N2CCOCC2)nc2ccc(NC(=O)C3CCC(C)CC3)cc12 (stereo not given) | 2820 nM (active)
O=[N+]([O-])c1ccccc1S(=O)(=O)N1CCN(c2nc(-c3cccs3)nc3ccccc23)CC1 | 562 nM (active)
